Assay results published in PubChem BioAssay.
Calls of active or inactive are those of the source.

What was measured:
[1] = system: Plasmodium falciparum Sir2 (PF13_0152, Sir2A); experiment: pfSir2 binders on small-molecule microarrays, primary screen, biochemical, small-molecule microarray, 635 nm fluorescence (AID 1098); conditions: small-molecule microarray binding, fluorescence 635 nm; higher = more signal;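 note: score merges spot fluorescence intensity with its signal-to-noise ratio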
[2] = small-molecule microarray binders of probe aDKK1, primary screen, biochemical, biotinylated probe, 635/667 nm fluorescence (AID 1099); conditions: higher = more signal;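 note: score merges 667nm spot fluorescence with signal to noise across triplicate slides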
[3] = small-molecule microarray binders of probe aCHRDL2, primary screen, biochemical, biotinylated probe, 635/667 nm fluorescence (AID 1100); conditions: higher = more signal
[4] = splicing luciferase reporter signal modulators, primary screen, spliceosome inhibition project, cell-based, HEK293, splice +/- reporter (AID 1101); conditions: luminescence, 24 h, higher = more signal, called active from +8 up or from −8 down;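 note: HEK293 cells carrying a splicing-competent luciferase reporter gene; test concentration not given here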
[5] = molecular target: Fibroblast growth factor 10 (Homo sapiens) (UniProt O15520); experiment: FGF10 binders on small-molecule microarrays, primary screen, biochemical, small-molecule microarray, 635 nm fluorescence (AID 1102); conditions: FGF10 binding, fluorescence 635 nm, higher = more signal
[6] = system: glycogen synthase kinase-3 (GSK3A per assay name; protocol says GSK3B); experiment: GSK3 binders on small-molecule microarrays, primary screen, biochemical, small-molecule microarray, 635 nm fluorescence, GSK3A (AID 1103); conditions: small-molecule microarray binding, fluorescence 635 nm; higher = more signal; note: the record names both GSK3A and GSK3B
[7] = molecular target: Epidermal growth factor receptor (Homo sapiens) (UniProt P00533); experiment: EGFR binders on small-molecule microarrays, primary screen, biochemical, small-molecule microarray, 635 nm fluorescence (AID 1104); conditions: EGFR binding, higher = more signal;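 note: score merges 667 nm emission intensity with spot signal to noise over triplicate slides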
[8] = molecular target: Follistatin-related protein 3 (Homo sapiens) (UniProt O95633); experiment: FSTL3 binders on small-molecule microarrays, primary screen, biochemical, small-molecule microarray, 635 nm fluorescence (AID 1105); conditions: FSTL3 binding, higher = more signal;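 note: score merges emission near 667 nm and signal to noise per printed spot across three slides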
[9] = molecular target: Dickkopf-related protein 1 (Homo sapiens) (UniProt O94907); experiment: DKK1 binders on small-molecule microarrays, primary screen, biochemical, small-molecule microarray, 635 nm fluorescence scan (AID 1106); conditions: DKK1 binding, higher = more signal;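 note: score merges emission near 667 nm with signal to noise over three replicate slides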
[10] = system: Inhibin beta A chain (activin A); experiment: INHBA (activin A) binders on microarrays, primary screen, biochemical, small-molecule microarray, 635 nm fluorescence scan (AID 1107); conditions: small-molecule microarray binding, higher = more signal;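 note: mouse activin A protein probed at 4.33 µg/mL on printed slides; score merges bound-protein fluorescence near 667 nm with spot signal-to-noise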
[11] = system: Human papillomavirus type 1a protein E7 (residues 44-93); experiment: HPV1a E7 fragment binders on microarrays, primary screen, biochemical, small-molecule microarray, residues 44-93, 635 nm fluorescence (AID 1108); conditions: small-molecule microarray binding, fluorescence 635 nm; higher = more signal;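 note: E7 fragment applied at 1 µg/mL in TBST for 1 h at 4 C; score combines spot fluorescence with its signal to noise ratio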
[12] = modulators of HCV replicon luciferase signal, primary screen, HCV replication inhibitor project, Huh7 cells, luciferase reporter (AID 1109); conditions: 48 h, higher = more signal;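 note: huh7 hepatoma cells harbouring a luciferase neomycin HCV replicon reporter; luciferase luminescence as measure of HCV replicon replication; test concentration not given here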
[13] = molecular target: Left-right determination factor 2 (Homo sapiens) (UniProt O00292); experiment: LEFTY2 binders on small-molecule microarrays, primary screen, biochemical, small-molecule microarray, 635 nm fluorescence scan (AID 1110); conditions: LEFTY2 binding, higher = more signal
[14] = molecular target: Calmodulin-1 (Homo sapiens) (UniProt P0DP23); experiment: CALM1 binders on microarrays, EGTA buffer, profiling panel, biochemical, small-molecule microarray, Cy5-labelled CALM1 (AID 1111); conditions: Cy5-CALM1 binding fluorescence, higher = more signal;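 note: labelled calmodulin applied in Tris saline Tween buffer holding calcium plus EGTA and DTT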
[15] = molecular target: Calmodulin-1 (Homo sapiens) (UniProt P0DP23); experiment: calcium-bound CALM1 binders on microarrays, profiling panel, artefact control for SMM control-protein annotation, biochemical, small-molecule microarray, Cy5-labelled CALM1, plus calcium (AID 1112); conditions: Cy5-CALM1 binding fluorescence, higher = more signal;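 note: score merges spot fluorescence with signal to noise from triplicate slides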
[16] = small-molecule microarray binders of probe aWnt5a, primary screen, biochemical, biotinylated probe, 635/667 nm fluorescence (AID 1113); conditions: higher = more signal;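 note: score merges 667 nm fluorescence intensity with signal-to-noise per printed feature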
[17] = small-molecule microarray binders of probe aShh, primary screen, biochemical, biotinylated probe, 635/667 nm fluorescence (AID 1114); conditions: higher = more signal;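 note: probe is biotin-labelled aShh protein from a stem cell growth factor screen; measures binding of labelled protein to compounds printed on the slide; score merges feature fluorescence at 667 nm with signal-to-noise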
[18] = small-molecule microarray binders of probe aNog, primary screen, biochemical, biotinylated probe, 635/667 nm fluorescence (AID 1115); conditions: higher = more signal;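 note: probe is biotinylated aNog protein used at 0.15 µg/mL for 1 h at 4 C; z-score combines 667 nm fluorescence of each spot with its signal to noise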
[19] = molecular target: Torsin-1A-interacting protein 1 (Homo sapiens) (UniProt Q5JTV8); experiment: LAP1 binders from COS7 cell lysate, primary screen, small-molecule microarray, 635/667 nm fluorescence (AID 1116); conditions: COS7-hLAP1 lysate binding, 635 nm fluorescence, higher = more signal
[20] = molecular target: Alpha-bungarotoxin (Bungarus multicinctus) (UniProt P60615); experiment: alpha-bungarotoxin binders on microarray, profiling panel, artefact control for SMM control protein annotation, biochemical, small-molecule microarray, Alexa647 label, 635/667 nm fluorescence (AID 1117); conditions: alpha-BTX-A647 binding fluorescence, higher = more signal
Sequence of Alpha-bungarotoxin (Bungarus multicinctus) (P60615 whole entry, looked up): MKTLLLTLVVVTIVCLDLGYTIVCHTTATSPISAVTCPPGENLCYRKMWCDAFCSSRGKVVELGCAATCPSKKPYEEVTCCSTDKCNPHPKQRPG

Sequence of Fibroblast growth factor 10 (Homo sapiens) (O15520 whole entry, looked up): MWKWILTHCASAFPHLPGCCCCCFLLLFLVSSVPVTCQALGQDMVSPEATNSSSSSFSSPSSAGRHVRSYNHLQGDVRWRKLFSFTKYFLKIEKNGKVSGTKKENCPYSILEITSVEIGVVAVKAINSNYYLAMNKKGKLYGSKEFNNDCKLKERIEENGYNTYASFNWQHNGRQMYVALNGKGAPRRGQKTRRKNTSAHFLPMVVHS
Sequence of Left-right determination factor 2 (Homo sapiens) (O00292 whole entry, looked up): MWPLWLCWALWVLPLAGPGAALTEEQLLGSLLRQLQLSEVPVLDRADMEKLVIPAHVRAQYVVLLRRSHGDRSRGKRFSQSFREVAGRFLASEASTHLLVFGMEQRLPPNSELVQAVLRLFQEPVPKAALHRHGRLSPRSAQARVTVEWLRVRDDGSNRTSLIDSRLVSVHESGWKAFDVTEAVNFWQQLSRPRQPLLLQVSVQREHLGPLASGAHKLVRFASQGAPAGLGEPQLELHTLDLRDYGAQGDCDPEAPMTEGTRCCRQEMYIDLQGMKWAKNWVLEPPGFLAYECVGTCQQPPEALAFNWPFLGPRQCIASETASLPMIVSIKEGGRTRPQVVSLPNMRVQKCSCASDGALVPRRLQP
Sequence of Torsin-1A-interacting protein 1 (Homo sapiens) (Q5JTV8 whole entry, looked up): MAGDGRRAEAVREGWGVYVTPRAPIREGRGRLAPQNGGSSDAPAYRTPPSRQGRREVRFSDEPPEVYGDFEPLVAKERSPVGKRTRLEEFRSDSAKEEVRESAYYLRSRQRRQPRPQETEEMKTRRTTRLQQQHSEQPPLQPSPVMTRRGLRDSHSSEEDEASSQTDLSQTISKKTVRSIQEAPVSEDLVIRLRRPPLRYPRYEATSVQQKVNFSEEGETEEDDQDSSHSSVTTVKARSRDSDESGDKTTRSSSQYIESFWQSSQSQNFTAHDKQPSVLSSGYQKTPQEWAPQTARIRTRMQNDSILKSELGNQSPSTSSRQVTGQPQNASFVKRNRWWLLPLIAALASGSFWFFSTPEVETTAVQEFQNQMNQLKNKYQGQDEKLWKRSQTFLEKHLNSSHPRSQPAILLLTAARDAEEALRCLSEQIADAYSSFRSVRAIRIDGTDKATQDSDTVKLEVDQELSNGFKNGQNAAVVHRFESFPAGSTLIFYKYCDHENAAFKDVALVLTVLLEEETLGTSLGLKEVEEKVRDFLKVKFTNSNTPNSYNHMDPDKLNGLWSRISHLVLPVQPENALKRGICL
Sequence of Dickkopf-related protein 1 (Homo sapiens) (O94907 whole entry, looked up): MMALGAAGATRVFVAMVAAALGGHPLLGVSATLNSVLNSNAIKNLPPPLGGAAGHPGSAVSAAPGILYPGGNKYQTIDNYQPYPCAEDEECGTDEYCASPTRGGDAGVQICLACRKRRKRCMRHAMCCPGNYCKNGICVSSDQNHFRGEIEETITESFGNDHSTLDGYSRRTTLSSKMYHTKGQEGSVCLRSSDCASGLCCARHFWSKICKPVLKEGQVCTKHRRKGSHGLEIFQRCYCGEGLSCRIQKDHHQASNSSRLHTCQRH
Sequence of Follistatin-related protein 3 (Homo sapiens) (O95633 whole entry, looked up): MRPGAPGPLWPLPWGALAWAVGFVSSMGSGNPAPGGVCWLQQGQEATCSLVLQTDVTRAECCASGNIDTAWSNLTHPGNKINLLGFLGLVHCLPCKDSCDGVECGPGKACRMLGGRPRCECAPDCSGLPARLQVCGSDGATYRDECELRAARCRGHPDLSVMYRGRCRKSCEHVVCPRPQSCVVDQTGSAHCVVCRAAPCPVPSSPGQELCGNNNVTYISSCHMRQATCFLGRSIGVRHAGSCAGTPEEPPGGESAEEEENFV
Sequence of Epidermal growth factor receptor (Homo sapiens) (P00533 whole entry, looked up): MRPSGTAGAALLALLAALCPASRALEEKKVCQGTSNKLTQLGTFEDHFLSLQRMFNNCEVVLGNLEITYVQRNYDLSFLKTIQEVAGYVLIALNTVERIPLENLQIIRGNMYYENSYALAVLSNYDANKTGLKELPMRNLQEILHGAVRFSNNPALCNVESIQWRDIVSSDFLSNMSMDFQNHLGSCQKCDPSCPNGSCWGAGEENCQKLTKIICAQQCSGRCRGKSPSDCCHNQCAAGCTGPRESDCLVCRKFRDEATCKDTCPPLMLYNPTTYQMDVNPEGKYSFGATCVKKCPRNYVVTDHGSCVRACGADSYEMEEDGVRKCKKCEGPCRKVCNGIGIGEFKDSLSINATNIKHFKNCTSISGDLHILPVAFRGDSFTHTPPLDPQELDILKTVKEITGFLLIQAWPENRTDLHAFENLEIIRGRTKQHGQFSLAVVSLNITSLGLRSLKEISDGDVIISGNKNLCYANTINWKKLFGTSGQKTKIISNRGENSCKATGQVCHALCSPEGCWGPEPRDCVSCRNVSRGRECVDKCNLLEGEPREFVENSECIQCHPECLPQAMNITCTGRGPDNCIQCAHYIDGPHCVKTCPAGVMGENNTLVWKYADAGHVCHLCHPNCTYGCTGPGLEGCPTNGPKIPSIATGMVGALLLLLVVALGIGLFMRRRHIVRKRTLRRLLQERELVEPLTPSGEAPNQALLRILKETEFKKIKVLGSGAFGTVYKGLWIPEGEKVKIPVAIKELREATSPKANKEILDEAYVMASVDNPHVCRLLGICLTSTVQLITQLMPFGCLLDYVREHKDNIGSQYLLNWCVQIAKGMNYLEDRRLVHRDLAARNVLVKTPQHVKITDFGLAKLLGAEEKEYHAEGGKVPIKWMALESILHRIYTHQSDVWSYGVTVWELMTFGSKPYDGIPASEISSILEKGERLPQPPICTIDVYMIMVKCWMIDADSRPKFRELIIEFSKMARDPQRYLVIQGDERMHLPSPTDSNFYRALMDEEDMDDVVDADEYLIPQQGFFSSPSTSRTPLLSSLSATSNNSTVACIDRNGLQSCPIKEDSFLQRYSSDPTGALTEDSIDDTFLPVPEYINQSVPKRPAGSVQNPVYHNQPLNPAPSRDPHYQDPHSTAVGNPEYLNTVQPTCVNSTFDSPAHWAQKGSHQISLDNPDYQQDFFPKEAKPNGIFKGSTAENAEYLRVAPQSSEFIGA

SMILES	composite z-score [1]	composite z-score [2]	composite z-score [3]	z-score [4]	composite z-score [5]	composite z-score [6]	composite z-score [7]	composite z-score [8]	composite z-score [9]	composite z-score [10]	composite z-score [11]	z-score [12]	composite z-score [13]	composite z-score [14]	composite z-score [15]	composite z-score [16]	composite z-score [17]	composite z-score [18]	composite z-score [19]	composite z-score [20]
COc1ccc(O[C@H]2C=C[C@@H](c3ccccc3)O[C@@H]2CON=C(C)CCC(=O)OC[C@H]2O[C@H](c3ccccc3)C=C[C@@H]2Oc2ccc(OC)cc2)cc1	0.0844	-0.252	0.2	0.114 (inactive)	-1.19	-1.59	-1.63	-1.25	-0.591	0.95	-1.52	-1.15	-1.08	-0.63	-0.702	-0.176	-0.276	0.646	-1.17	-0.792
CCOC(=O)[C@H](CC(C)C)NC(=O)CCC1CC(OC(=O)NCc2cccc3ccccc23)CC2(CCCC(COC(=O)NCc3cccc(C(F)(F)F)c3)O2)O1 (stereo not given in full)	0.0007	-0.167	-0.346	-0.349 (inactive)	0.475	0.362	0.508	0.346	0.491	-0.0188	0.0567	1.32	0.67	-0.333	-0.568	-0.0643	-0.0626	-0.158	-0.0162	0.157
CCCNC(=O)OC[C@H]1O[C@H](c2ccccc2)C=C[C@@H]1Oc1ccc(OC)cc1	-0.361	-0.377	-0.396	-0.0906 (inactive)	0.0708	-0.0811	0.424	0.108	-0.0332	-0.339	-0.823	-0.974	0.424	-0.598	-0.202	-0.132	-0.153	-0.343	0.124	-0.0001
COC(=O)[C@H](C)NC(=O)CCC1CC(OC(=O)NCCc2ccc(F)cc2)CC2(CCCC(COC(=O)NCc3cccc(C(F)(F)F)c3)O2)O1 (stereo not given in full)	0.185	-0.528	-0.623	0.249 (inactive)	0.951	0.359	0.873	1.31	1.41	0.0622	0.518	-0.377	0.749	-0.0669	-0.23	-0.146	-0.59	-0.302	0.322	-0.131
CO[C@H]1COC(=O)[C@H](C)NC(=O)[C@@H](C)COC(=O)[C@H]2CCCN2C(=O)CC=C[C@H]1C	-0.139	-0.377	-0.823	-0.447 (inactive)	0.764	0.945	0.627	0.736	1.55	-0.252	0.13	-0.328	0.663	-0.538	-1.38	-0.144	-0.24	-0.28	0.109	-0.0339
CCN1C(=O)[C@H]2[C@H]3[C@H](O)[C@H](O)CC(=O)[C@@H]3CC[C@H]2C1=O	0.677	-0.22	-0.478	-0.0387 (inactive)	0.492	0.692	0.555	0.688	0.396	-0.167	0.869	0.105	0.685	0.0536	-0.493	-0.192	-0.138	-0.237	0.467	0.488
C=CC[C@@H]1C=C[C@H](ON=C[C@@H](C)[C@H](OCc2ccccc2)C(C)C)[C@@H](CO)O1	1.07	-0.5	-0.353	0.305 (inactive)	-0.483	-0.363	-0.852	-0.568	-0.189	-0.291	0.0248	-2.12	-0.0977	-1.07	-0.0781	-0.101	-0.186	-0.4	-0.159	-0.901
CCOC(=O)NN=C1C[C@@H](O)[C@@H](O)[C@@H]2[C@@H]3C(=O)N(Cc4ccccc4)C(=O)[C@@H]3CC[C@H]12	0.245	-0.259	-0.301	-1.14 (inactive)	-0.0919	-0.435	0.242	0.0487	0.615	-0.0924	-0.0228	0.47	0.545	0.903	-0.677	-0.0529	-0.0626	-0.158	-0.273	0.405
CC(C)(C)N1C(=O)[C@H]2[C@H]3[C@H](O)[C@H](O)CC(=NOCc4ccccc4)[C@H]3CC[C@H]2C1=O	0.0828	0.989	1.36	0.453 (inactive)	0.0277	-0.399	-0.376	-0.663	-0.551	0.251	-0.397	0.561	-0.0786	0.157	-0.272	-0.0125	-0.154	0.299	0.185	1.28
CCN1C(=O)[C@H]2[C@H]3[C@H](O)[C@H](O)CC(=NOC[C@H]4O[C@H](c5ccccc5)C=C[C@@H]4Oc4ccc(OC)cc4)[C@@H]3CC[C@H]2C1=O	0.605	0.0709	-0.187	0.387 (inactive)	0.809	0.62	0.452	0.616	0.85	-0.0495	0.783	-1.65	0.621	0.406	-0.332	-0.0045	0.318	0.364	0.447	1.05
